MCF10A rerep: inducers of DNA re-replication in MCF 10A breast cells; MCF 10A DNA re-replication, Hoechst nuclear intensity, 48 h; Potency, µM (series often up to 46.1 µM), for the others: at the highest dose activity, positive = re-replication, actives largely listed as activators; 2.9% of 350,000 active; AID 624296; also: potency is read from the fitted curve at half-maximal effect; % of control where 0% means no effect; nearly all actives have a fitted effect of over 50% in size
RORg inh: ROR gamma (mouse) transcription inhibition | P51450 | Drosophila S2 Gal4-RORgamma UAS-luciferase reporter, 20 h | Potency, µM (series often up to 53.6 µM), for the others: at the top dose activity change, negative = inhibition, most hits filed as inhibitors | 5.4% of 310,000 active | AID 2551; also: potency is read from the fitted curve at half-maximal effect; % is scaled to controls: 0 for no effect and ±100 for the full control effect; nearly all actives have a fitted effect of over 60% in size
Target sequence (P51450 whole entry, looked up, the tested form may be a part): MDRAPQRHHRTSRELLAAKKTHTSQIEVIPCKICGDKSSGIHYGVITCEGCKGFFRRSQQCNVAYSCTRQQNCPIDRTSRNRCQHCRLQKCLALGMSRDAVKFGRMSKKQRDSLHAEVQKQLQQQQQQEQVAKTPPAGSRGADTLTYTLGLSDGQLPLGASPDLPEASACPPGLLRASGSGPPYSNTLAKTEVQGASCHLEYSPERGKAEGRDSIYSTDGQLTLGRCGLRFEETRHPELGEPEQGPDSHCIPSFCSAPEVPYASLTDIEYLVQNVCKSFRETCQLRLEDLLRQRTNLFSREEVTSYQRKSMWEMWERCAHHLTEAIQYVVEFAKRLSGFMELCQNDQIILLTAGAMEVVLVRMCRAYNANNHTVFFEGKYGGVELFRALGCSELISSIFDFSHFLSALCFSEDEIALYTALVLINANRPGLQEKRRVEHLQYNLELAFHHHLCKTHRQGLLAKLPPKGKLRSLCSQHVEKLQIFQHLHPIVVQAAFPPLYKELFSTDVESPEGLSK
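Luminescence from a UAS-regulated Photinus luciferase reporter in stably transfected Drosophila Schneider cells is measured; decreased signal marks ROR gamma inhibition. Fusion expression is induced by 700 uM copper sulfate for 20 hr.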
SW480 rereplic: DNA re-replication induction in SW480 cells | Potency, µM (titrated, usually from 46.1 µM), without a hit: top-dose re-replication activation, hits mostly activators | 1.8% of 340,000 active | AID 624297 | SW480 DNA re-replication, Hoechst DNA content imaging, 48 h; also: potency is read from the fitted curve at half-maximal effect; % of control where 0% means no effect; nearly all actives have a fitted effect of over 55% in size
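Quantitative HTS format with DMSO vehicle controls; 48 hr drug incubation at 37 C, then 40 min Hoechst staining and scanning imager measurement at 405 nm excitation.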
IL1B secr inh: inflammasome signaling inhibition, IL-1 beta readout; activity change, % at 57.5 µM; 4.7% of 360,000 active; AID 743279; THP-1 LPS/ATP IL-1B secretion, AlphaLISA, 16 h; hits give low values; in the data active = activity change below about -50%; inconclusive = mostly about -30% to -49%; also: % is scaled to controls: 0 for no effect and ±100 for the full control effect
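THP-1 cells pretreated 1 hr with compounds (up to 57.5 uM final), then stimulated with LPS (250 ng/mL final) plus ATP (1.25 mM final); secreted IL-1B measured by AlphaLISA after 16 hr, decreased signal indicating inhibition.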
Gal4-VP16 FLuc: Gal4-VP16 reporter inhibition counter-screen; Drosophila S2 Gal4-VP16 UAS-luciferase, luminescence, 20 h; 3.5% of 310,000 active; Potency, µM (doses to about 53.6 µM), for the others: at the highest dose activity, negative = inhibition, actives largely listed as inhibitors;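 also: Gal4-VP16 expression switched on by copper sulfate through the metallothionein promoter; potency is read from the fitted curve at half-maximal effect; % is scaled to controls: 0 for no effect and ±100 for the full control effect; nearly all actives have a fitted effect of over 50% in size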
An asterisk follows results filed as active; i = inactive; ? = inconclusive; · = no result given; [ ] = another dose, or the depositor's remark. Sampled rows, rich in hits. Any-hit rate of the full collection: about 11%. Unless noted, calls follow the shape of the dose curve; as a rule, active = well fitted curve in the direction sought with a large enough effect; inconclusive = small, poorly fitted or top-dose-only effect, or another doubt; inactive = no such curve, though single readings can be large; an effect the other way counts as inactive or inconclusive.

SMILES	MCF10A rerep	RORg inh	SW480 rereplic	IL1B secr inh	Gal4-VP16 FLuc
COc1ccc(OCCOC(=O)CNC(=O)c2ccc(F)cc2)cc1	·	·	·	33	·
CCC(C(=O)Nc1nccs1)(C(F)(F)F)C(F)(F)F	-8%	7.1µM*	-12%	-15	7.9µM*
COc1ccc(C(=O)N[C@H](C(=O)Nc2nc3ccccc3[nH]2)C(C)C)cc1	?	-33%	9.2µM*	19	-17%
ClCc1nc2ccccc2c2ccccc12	?	-60%	18µM*	-8	?
CCCc1nc2oc3c(NCCCN(C)C)ncnc3c2c2c1CCCC2	15µM*	?	?	·	?
CC(=O)c1ccc(NC(=O)C2CCCN(c3ncnc4c3nc3n4CCCCC3)C2)cc1 (centres undefined)	14%	-7%	-10%	-61*	?
Cc1ccccc1OCCCCCCN1CCNCC1	15%	·	-3%[9.22 µM]	-74*	·
CCCn1c(NC(=O)c2ccc(C)cc2)nc2ccccc21	?	2.2µM*	?	0	0.63µM*
Nc1nnc(SCC(=O)c2ccccc2)s1	2%	-3%	-5%[9.22 µM]	2	-14%
c1ccc(CNCCNCc2ccccc2)cc1	12%	2%	-1%	·	3%
COc1ccc(C2C=CC(=O)CC2)c(OC)c1 (centres undefined)	·	·	·	-76*	·
Cc1ccccc1CS(=O)(=O)c1nnc([C@H](CC(C)C)NC(=O)OC(C)(C)C)o1	25%	7.1µM*	?	-67*	4.5µM*
CCC(=O)NC(=S)Nc1cccc(-c2nc3ncccc3o2)c1	-10%	13µM*	2%	-1	-18%
COc1ccc(C2C(=O)c3ccccc3C2=O)c(OC)c1	2%	-4%	-8%	52	4%
CCCCN1C(=N)N([C@@H](C)CN2CCC[C@H]2CN2C(N)=NC[C@@H]2Cc2ccccc2)C[C@H]1[C@H](C)CC	0%	·	-5%	-17	·
CC(=O)c1ccc(-c2ccc(/C=C(/Sc3n[nH]c(C)n3)C(=O)O)o2)cc1	?	5.6µM*	-1%	29	?
COS(C)(=O)=O	·	-6%	·	·	10%
CCCc1nc2ccc(C)cn2c1Cc1cccc(Cl)c1	·	·	·	2	·
COc1cc(NC(=O)c2cccnc2)ccc1NC(=O)c1ccccc1Cl	-8%	?	-14%	-66*	19%
COC(=O)C[C@H]1CC[C@@H](NC(=O)Nc2ccc(C(F)(F)F)cc2)[C@@H](CO)O1	·	·	·	3	·
COc1ccc(C(=O)NC(=S)NNC(=O)[C@H]2C[C@@H]2c2ccccc2)cc1OC	?	?	?	71	?
Cc1cccc(-n2c(C)cc(/C=N/NC(=O)c3cccc([N+](=O)[O-])c3C)c2C)c1	?	7.9µM*	?	-18	?
CCOC(=O)OCC1OC(C#Cc2ccccc2)C=CC1Oc1cccc(N(C)C)c1 (centres undefined)	·	-17%[10 µM]	·	·	-3%[10 µM]
COCCn1c(=O)c(-c2ccc(F)cc2)nc2cnc(Oc3cccc(Cl)c3)nc21	·	-8%	·	·	4%
O=C(NC(=S)N1CCN(C/C=C/c2ccccc2)CC1)c1cccnc1	3%	0.4µM*	-7%	23	0.89µM*
SMILES	MCF10A rerep	RORg inh	SW480 rereplic	IL1B secr inh	Gal4-VP16 FLuc
CC1(C)CC(Cc2ccc(C(=O)c3ccccc3)cc2)N(C(=O)OC(C)(C)C)N1 (centres undefined)	·	·	·	-3	·
COCCn1c(=O)c(-c2ccc(Cl)cc2)nc2cncnc21	·	-1%	·	·	11%
COc1cc(OC)c(N(C)S(=O)(=O)c2cccc(C(=O)NC3=NCCS3)c2)cc1Cl	5%	10µM*	?	-17	?
C=CCOc1cccn2c(N(C)C(=O)c3ccccc3F)c(CC)nc12	·	·	·	15	·
COc1cc(NC(=O)COc2ccc(Cl)cc2)ccc1-c1cc2ccccc2oc1=O	7.3µM*	12%	?	3	12%
NCCCC[C@H](NC(=O)[C@H](CS)NC(=O)[C@@H](N)Cc1cnc[nH]1)C(=O)N[C@@H](Cc1ccccc1)C(=O)N[C@@H](Cc1c[nH]c2ccccc12)C(=O)N[C@@H](Cc1c[nH]c2ccccc12)C(=O)O	·	12%	·	·	-1%
CC(=O)N1CCc2cc(NC(=O)C3(C)CCN3Cc3ccccc3OC(F)F)ccc21 (centres undefined)	·	·	·	-9	·
CS(=O)(=O)c1nc(S(=O)(=O)c2ccc(Cl)cc2)c(N2CCCCCC2)s1	0%	-12%	3%	8	-1%
O=C(O)c1ccccc1C(=O)NCCc1ccc(Cl)cc1	-1%	-2%	-42%[9.22 µM]	0	4%
C=CCn1c(NCCc2ccccc2)nc2c1c(=O)n(C)c(=O)n2C	7%	0%	0%	-21	?
CCN(CC(=O)Nc1c(F)cccc1F)C(=O)c1cccc(-n2cnnn2)c1	1%	·	-5%	3	·
COc1cc(C)ccc1OCCCOc1ccccc1Br	12%	13µM*	-7%	?	-23%
Cc1ccc(SC(=O)c2c(C)noc2-c2cc(C)on2)cc1	?	?	-1%	-65*	?
CCCCN(C=O)c1c(CC)nc2c(OCC(=O)c3ccc(F)cc3)cccn12	·	·	·	0	·
CN(CCc1ccccc1)C(=O)CCc1nnc(Cc2ccc3c(c2)OCO3)o1	8%	1%	0%	11	14%
O=C(NC(=S)Nc1cc(C(F)(F)F)ccc1N1CCOCC1)c1ccco1	2%	1.4µM*	-2%	?	11µM*
COc1cccc(/C=C/C(=O)OCC(=O)c2ccc3c(c2)NC(=O)CO3)c1OC	?	-4%	2%	6	-11%
CCCc1cc(C(=O)NNC(=S)NC2CCCCC2)cs1	0%	3.5µM*	27%	-9	?
CC(=O)NCCc1nc2ccccc2n1CCOc1ccccc1	-1%	0%	-5%	-2	2%
CC(=O)Nc1ccc(S(=O)(=O)Nc2nc3ccccc3s2)cc1	18%	-9%	-2%	?	-2%
CCCCSCCCNC(=O)c1ccc(CS(=O)(=O)c2ccc(OC)cc2)o1	2%	6%	-3%	-3	-3%
